# Shown are actives, neighbours in structure and some others; about 3.7% of the full set was active somewhere.
# MazF activator: MazEF (E. coli) toxin RNase activation | activation, % at 20 µM | 350,000 tested, 0.32% active | P0AE70 | FAM/BHQ RNA-DNA oligo cleavage fluorescence, 5 h; in the data active = activation above about 50%
# Target sequence (P0AE70 whole entry, looked up): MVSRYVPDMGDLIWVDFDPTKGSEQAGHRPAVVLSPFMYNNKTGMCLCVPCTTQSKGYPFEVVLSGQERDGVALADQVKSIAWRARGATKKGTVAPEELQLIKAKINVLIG
# Autofluor counter: flagged as autofluorescent in microsphere protease counterscreen. compound autofluorescence counterscreen, microsphere flow cytometry; hits give high values. fluorescence intensity (test concentration not listed). 360,000 tested, 3.1% active; in the data active = fluorescence intensity above about 16000; inconclusive = no clear call, values can overlap the other calls
# BoNT A protease: BoNT A light chain protease inhibition. multiplex microsphere protease substrate cleavage, flow cytometry. inhibition, % at 10 µM. 360,000 tested, 0.17% active. AID 588499; also: plate controls were buffer without enzyme for full effect and enzyme alone for no effect
# BoNT-F LC inh: inhibitors of Botulinum neurotoxin F light chain protease; Multiplex microsphere protease cleavage assay, flow cytometry; inhibition, % at 10 µM; 360,000 tested, 0.22% active; AID 588497; in the data active = inhibition above about 35%, passing the limit was not always enough; inconclusive = no clear call, values can overlap the other calls; also: plate controls were buffer without enzyme for full effect and enzyme alone for no effect
# Anthrax LF inh2: blocks Bacillus anthracis lethal factor protease; P15917; multiplex microsphere protease cleavage assay, LF; inhibition, % at 10 µM; 360,000 tested, 0.12% active; AID 588501; also: plate controls were buffer without enzyme for full effect and enzyme alone for no effect
# Starred values were filed as active, the others as inactive; ? = inconclusive; nt = no result shown. Rule as the data show it, unless noted: active = inhibition above about 30%; inconclusive = no clear call, values can overlap the other calls; inactive = below that.
SMILES,MazF activator,Autofluor counter,BoNT A protease,BoNT-F LC inh,Anthrax LF inh2
Cn1nc(-c2ccc(N3CCCCC3)c(NC(=O)c3ccco3)c2)c2ccccc2c1=O,-9.1,23305*,?,-1.7,-2.0
CCOC(=O)c1cnc(-n2nc(C)cc2C)nc1NCCO,-12.8,22604*,-1.1,-1.5,-1.2
CC(=NCc1cccnc1)c1c(O)n(Cc2ccccc2)c(=O)[nH]c1=O,0.6,5958,-0.8,2.0,-2.1
CCOC(=O)C1CCC2(CC1)C(C#N)=C(N)Oc1n[nH]c(C)c12 (centres undefined),2.9,20477*,-2.4,-3.0,1.1
CC(C)CN1C(=O)C(NC(=O)C2CC2)(C(F)(F)F)C2=C1CC(C)(C)CC2=O (centres undefined),7.6,10662,1.9,12.0,10.0
CC(C)OC(=O)c1cc2ccccc2[nH]1,2.9,21156*,-4.6,-4.3,3.1
COC(=O)Nc1nc(-c2ccccc2)c(C(=O)c2ccc(Cl)cc2)s1,52.3*,2357,-0.8,1.0,-5.0
Cc1cccc(C(=O)OCC(=O)Nc2ccccc2C(=O)NC2CC2)c1,6.3,6789,-1.2,-1.6,5.8
COc1ccc(C(=O)N(C)[C@H]2C[C@H]3c4[nH]c5ccccc5c4CCN3C(=O)[C@H]2CO)cc1,6.9,3419,-0.1,-1.0,-0.9
CC(=O)Nc1ccc(NC(=O)CSc2nc(=O)n3cccc(C)c3n2)cc1,-3.9,?,2.8,14.4,?
C[C@@H]1COc2cc(N3CCN(Cc4ccccc4F)CC3)ccc2S(=O)(=O)N1,nt,5864,0.8,3.3,0.4
CCc1c(C)[nH]n(-c2ccc(Oc3ccccc3)c(S(=O)(=O)O)c2)c1=O,-4.7,22582*,?,-1.6,-0.8
Nc1nc(CN2CCN(c3ccccn3)CC2)nc(Nc2ccc(F)cc2)n1,8.6,16591*,-0.1,-0.9,-2.3
O=C(Nc1cccc(Cn2cccn2)c1)c1cc2c(s1)CCCC2,7.5,16682*,-3.0,-3.3,-7.8
CSc1nnc(-c2ccc(O)cc2)n1C,11.9,21757*,4.6,3.5,1.8
COC(=O)c1sc(NC(=O)c2oc3ccccc3c2C)nc1C,3.2,2993,0.4,-2.8,-5.1
CCCc1cc(C(=O)NNC(=S)NCC)c2ccccc2n1,8.8,1976,0.1,0.8,-0.1
COC(=O)CNC(=O)c1c(-c2ccccc2Cl)noc1C,-2.0,2239,-0.3,-0.6,0.8
COc1ccc(CCN2CC(O)=C(c3nc(C)cs3)C2=N)cc1OC,-13.8,23439*,0.2,0.3,3.2
CCN1C(=O)c2ccc(C(=O)NCc3ccc4c(c3)OCO4)cc2C1=O,2.8,16137*,0.2,-2.0,-1.6
CCN(CC(O)Cn1c2ccccc2c2ccccc21)S(=O)(=O)c1ccc(F)cc1 (centres undefined),-5.1,10322,-1.4,-11.9,-7.4
CCOc1ccc(CN(C)c2ccc(S(=O)(=O)N3CCN(C)CC3)cc2[N+](=O)[O-])cc1OC,1.8,3545,-1.3,-5.0,-13.2
CC(C)(C)c1ccc(C(=O)CC(=O)c2cc(Cl)ccc2O)cc1,2.6,21100*,-0.6,-1.2,-1.3
CC(C)Cc1nc2oc3c(NCCCN4CCOCC4)ncnc3c2c2c1CCC2,0.9,23301*,-0.9,-2.8,-0.7
Cc1nnc(SCC(=O)N2CCC(C(N)=O)CC2)s1,2.8,3267,-0.2,-6.3,-3.9
SMILES,MazF activator,Autofluor counter,BoNT A protease,BoNT-F LC inh,Anthrax LF inh2
COc1ccccc1NS(=O)(=O)c1cc(C(=O)NCc2ccco2)ccc1C,0.1,17992*,9.1,16.2,1.9
COCCNC(=O)C1(C)CCCN(Cc2cn(C)c3ccccc23)C1 (centres undefined),nt,3656,0.1,2.4,-0.2
COCCCn1c(=N)c(C(N)=S)cc2c(=O)n3cccc(C)c3nc21,3.6,3064,11.7,-60.9,-22.3
Cc1nn(-c2ccccc2)c(C)c1C1C(C#N)=C(N)Oc2n[nH]c(C)c21 (centres undefined),2.3,3695,3.5,35.8*,4.9
COc1cccc(CN2CCSCC2)c1OC,1.8,3808,1.9,10.9,-21.2
COC(=O)c1ccccc1NC(=O)CSc1nnc(Cc2ccc(Cl)cc2)o1,1.0,19277*,5.5,11.0,-22.9
O=C(C1=C(O)C(=O)N(CCCn2ccnc2)C1c1cccc(Br)c1)c1ccco1 (centres undefined),-1.7,3240,9.3,12.2,7.0
O=C(Nc1sc2c(c1C(=O)NCc1ccco1)CCCC2)c1ccc2c(c1)OCO2,6.3,21722*,4.9,5.9,-5.3
COCCn1c(SCC(=O)NCc2ccc(OC)c(OC)c2)nc2ccccc21,-30.9,3684,-0.8,-9.2,-2.3
CN(C)C(=O)CSc1nnc(-c2ccc(S(=O)(=O)N3CCCC3)cc2)n1C,-24.8,3290,0.1,-9.1,-1.7
CCC(CC)C(=O)NCCc1ccc(OC)c(OC)c1,4.4,4132,0.3,-5.4,1.2
O=C(CO)c1c[nH]c2ccccc12,nt,5398,0.0,3.5,1.4
O=C(COC(=O)c1ccccc1N1C(=O)C2C3CCC(C3)C2C1=O)c1ccccc1 (centres undefined),4.9,2939,-0.5,3.4,0.9
O=S(=O)(c1ccc2ccccc2c1)N1CCN(S(=O)(=O)c2c(F)cccc2F)CC1,-5.8,3912,-1.1,-6.3,-5.3
C[C@H]1CN([C@@H](C)CO)S(=O)(=O)c2ccc(Br)cc2O[C@@H]1CN(C)C(=O)C1CCOCC1,1.5,3414,-0.2,-3.6,-4.7
O=C(Cn1c(-c2ccccc2)noc1=O)Nc1ccc(N2CCCCCC2)cc1,2.2,25078*,-5.3,-11.6,-5.0
COc1cc(CNCCSc2nnnn2C)cc(OC)c1OC,8.4,8512,-0.8,-3.7,-2.7
Cc1ccc(S(=O)(=O)Cc2c(C)noc2C)cc1,0.3,22977*,-1.4,-3.6,-10.5
CCCCN(CCCC)S(=O)(=O)c1ccc(NS(=O)(=O)c2ccc(NC(C)=O)cc2)cc1,5.9,21196*,?,-3.4,0.7
CC(=O)N1CCN(C(=O)COC(=O)/C=C/c2ccccc2[N+](=O)[O-])CC1,8.9,3593,0.1,1.9,-4.5
COc1cc(S(=O)(=O)N2CCOCC2)ccc1NC(=O)COC(=O)c1cc(OC)c(OC)c(OC)c1,1.6,4256,3.1,13.0,-1.5
Clc1ccc2nc(-c3ccccc3)c(CN3CCOCC3)n2c1,2.7,23584*,-0.3,-2.2,3.8
OCCCNc1ncnc2c1ncn2[C@H]1CN(Cc2ccco2)C[C@@H](CO)O1,nt,2872,0.0,0.3,-11.2
Cc1noc(C)c1C(=O)OCC(=O)c1c[nH]c2ccccc12,9.8,14479,47.2*,21.9,53.2*
O=C(OCCCN1CCCC1)C1(c2ccccc2)CCCC1,6.5,24071*,?,-5.1,-2.4
COc1ccc(N2CCN(Cc3nc(N)nc(Nc4ccc(C)c(Cl)c4)n3)CC2)cc1,2.3,21102*,-0.7,-2.5,-5.2
CCOC(=O)c1cccnc1SC(CC)C(=O)NCc1ccco1 (centres undefined),3.0,24254*,-1.3,-2.0,-0.1
CCCCN1C(=O)C(=O)N(CC(=O)N2CCc3ccccc32)C1=O,6.3,4131,-0.9,-0.6,-2.7
COc1ccc(C(C)(NC(C)=O)c2nc(-c3cncnc3)cs2)cc1 (centres undefined),nt,2971,0.0,-14.2,0.1
